# Bioassay records from PubChem.
# The full list was thinned out, with hits kept by preference.
# Pf Dd2 inh = qHTS Primary assay for Inhibitors of Plasmodium falciparum Dd2 growth in vitro. P. falciparum Dd2 growth, SYBR Green, 72 h. Potency, µM (highest dose often 28.9 µM), most hits filed as inhibitors. hit rate 4.3% among 120,000. AID 1347417, 2020; active = well fitted inhibition curve with a large enough effect; note: nearly all actives have a fitted effect of over 65% in size
#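 Readout: SYBR Green fluorescence, 485 nm excitation, 535 nm emission, after ~16 h lysis at 37C. Before that, Dd2-infected red cells (2.5% hematocrit) grew 72 h with compound, 29 uM top final concentration.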
# Hits are given with their value; n = inactive; [ ] = another dose, or the depositor's remark.
SMILES,Pf Dd2 inh
CCS(=O)(=O)Nc1ccc(C(=O)N2CC[C@](C)(O)[C@@H](O)C2)cc1,n
CCN1C(=O)C2(CCN(S(=O)(=O)c3cccc(C)c3)CC2)c2ccccc21,n
CS(=O)(=O)N1CCOc2ccc(CCC(=O)NCC3CC3)cc2C1,n
N#Cc1cccc(C(=O)N2CCCCCCNC(=O)CC2)c1,n
O=C(c1ccccc1F)N1CCC2(Cc3ccccc3NC2=O)C1 (stereo not given),n
NC(=O)c1cccc(CN2CCC3(CC2)CC(Cc2ccccc2)=NO3)c1,n
COc1ccc(CCC(=O)Nc2ccc(-c3nnc4n3CCCC4)cc2)cc1,n
CC(C)CC(=O)N1CCOc2ccc(CN3CCc4ccccc4C3)cc2C1,n
COc1ccc(NC(=O)c2cc3c(N4CCSCC4)nc(C)cn3n2)cc1F,n
CC(C)CNC(=O)N1[C@@H]2CC[C@H]1CC(NC(=O)c1ccc(F)cc1)C2 (stereo not given in full),n
Clc1ccc(Nc2ncc(-c3cccnc3)c3c2OCC3)cc1,10µM
COc1ccc(N2CCN(C(=O)COc3ccc(-c4nnc5n4CCCC5)cc3)CC2)cc1,0.708µM
Cc1ccc(-n2ncc(C(=O)NCCN3CCCC3)c2C2CCN(C(=O)OC(C)(C)C)CC2)cc1C,n
Cc1cc(C(=O)Nc2ccc([C@H]3OCC(=O)N(Cc4cccnc4)[C@@H]3CO)cc2)c(C)o1,n
Cc1cc(C(F)(F)F)nc(CCNc2cc(C3CC(N)C3)nc(N)n2)n1 (stereo not given),n
CCN(CCCNC(=O)c1cc2c(=O)[nH]c3ccc(C)cc3c2s1)Cc1ccccc1,7.94µM
CCOC(=O)c1c(C)oc2nc(C)nc(NCC3CCN(Cc4ccc(Cl)cc4)CC3)c12,13µM
COc1cc(OC)c(OC)cc1CN1CCc2nc(N3CCN(c4ncccn4)CC3)ncc2C1,7.9µM
CC(C)c1nnc(C2CN(C(=O)Cc3ccccc3)CC23CCOCC3)o1 (stereo not given),n
Cc1cnc(C(=O)NCCc2ncc(C)n2C2CC2)cn1,n
CS(=O)(=O)N1CCCN(C(=O)Nc2ccccc2)CCNC(=O)CC1c1ccccc1 (stereo not given),n
O=C(C1CCCC1)N1CCC(CCOc2ccc(F)cc2)C1 (stereo not given),n
CCCNC(=O)Cn1c(C)ccc(NS(=O)(=O)c2ccc(C)cc2)c1=O,n
Cc1cn2nc(-c3nc(C4CCCN(C(=O)Cc5cccc(F)c5)C4)no3)cc2c(=O)[nH]1 (stereo not given),4µM
CN(C)CC(=O)N1Cc2ccccc2CC2(CCCCN2C)C1 (stereo not given),n
SMILES,Pf Dd2 inh
COc1ccc(-c2noc([C@@H](C)N(C)C)c2C(=O)O)cc1,n
O=C(NCC1(COc2cnccn2)C[C@@H](O)[C@@H](O)C1)c1ccc(F)cc1 (stereo not given in full),n
CN1CCCCCC(O)c2cc(C(=O)NCc3nc4ccccc4n3C)ccc21 (stereo not given),n
COc1ccc(C2C(C(=O)Nc3ccccc3)=C(C)Nc3c(C(=O)Nc4ccccc4)cnn32)cc1 (stereo not given),3.5µM
Cc1[nH]c2ccccc2c1C(c1ccccc1)c1ccc(Cl)s1 (stereo not given),8.91µM
CCc1cccc(NC(=O)N2CCC(OC3CCN(Cc4ccccc4)CC3)CC2)c1,n
Cc1ccc(-c2ccc3nnc(CNC(=O)c4cccc(N(C)C)c4)n3n2)cc1,n
COc1cccc(CN2CCC(N3C(=O)C(OC)C34CCOCC4)CC2)n1 (stereo not given),n
CCOC(=O)N(C)Cc1cn([C@@H]2CN[C@H](C(=O)N(CC)CC)C2)nn1,n
CCOc1ccc(N(CC)C(=O)CCc2nc(-c3ccccc3F)no2)cc1,n[0.594 µM]
O=c1[nH]c(C2CCCN(S(=O)(=O)c3ccccc3Cl)C2)nc2c1nnn2Cc1ccc(OC(F)(F)F)cc1 (stereo not given),n
CC(C)CCN(C1CCOCC1)C1CCN(S(=O)(=O)c2cccnc2)CC1,10µM
O=C(NCc1cccs1)c1csc(N2CCN(c3ccc(F)cc3)CC2)n1,n
CCN(CC)[C@H]1[C@@H]2OC[C@@H](O2)[C@@H](NCC2CCCCC2)[C@@H]1O,10µM
Cc1nc(N2CCOCC2)c2c(C(=O)N3CCN(c4ccccc4)CC3)c(C)oc2n1,n
c1cncc(-c2nc3c(c(NCc4ccccc4-n4ccnc4)n2)CNC3)c1,n
CC(C)c1ccc(NC(=O)C2(C)CCCCC(=O)N2)cc1 (stereo not given),n
Cc1cc(C)c(NC(=O)Cn2nc3n(c2=O)CCCC3)c(C)c1,n
Cc1nn(-c2ccc(C(C)(C)C)cc2)c(C)c1[C@@H]1C=C[C@@H](NC(=O)c2cccs2)C1,n
CCn1cc(S(=O)(=O)N2CCCCC2c2nc(C3CC3)n[nH]2)cn1 (stereo not given),n
CC1CCc2c(sc(NC(=O)c3ccccc3)c2C(=O)Nc2ccccc2)C1 (stereo not given),13µM
CCOc1ccc(NC(=O)Nc2nnc(N3CCCCC3C)s2)cc1 (stereo not given),11.2µM
